Rows were chosen to be rich in hits. Some 12% of all compounds tested hit in one or more screens of this group.
JMJD2A Tudor: JMJD2A Tudor domain (human) inhibition; Potency, µM (top dose mostly 114 µM), usual class: inhibitors; AlphaScreen JMJD2A-Tudor / H3K4me3 peptide binding; AID 504339; 390,000 compounds, 4.4% hits; further: nearly all actives have a fitted effect of over 50% in size
HP1b binding inh: inhibitors of HP1-beta chromodomain binding to methylated histone tails | P83916 | AlphaScreen HP1-beta / biotin-H3K9me3 peptide binding | Potency, µM (top dose mostly 114 µM), usual class: inhibitors | 390,000 compounds, 0.56% hits | AID 540317; further: nearly all actives have a fitted effect of over 70% in size
Target sequence (P83916 whole entry, looked up): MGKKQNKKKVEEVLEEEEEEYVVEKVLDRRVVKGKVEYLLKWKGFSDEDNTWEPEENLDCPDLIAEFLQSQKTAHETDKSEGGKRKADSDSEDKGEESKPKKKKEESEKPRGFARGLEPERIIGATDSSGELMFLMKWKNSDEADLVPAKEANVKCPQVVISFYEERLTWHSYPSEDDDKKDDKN
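AlphaScreen: HP1-beta (50 nM) preformed 30 min with biotin-H3(1-18)K9me3 peptide (50 nM) in PBS pH 7.4, 0.01% Tween-20. Compound added for 30 min at RT, then streptavidin donor/nickel chelate acceptor beads (10 ug/mL) for 30 min.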
Sfp PPTase inh: blocks B. subtilis Sfp PPTase activity | Q9F4F7 | Biochemical Sfp PPTase activity, qHTS | Potency, µM, hits mostly inhibitors | 310,000 compounds, 3.5% hits;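 further: the enzyme is Sfp with the accession as filed and its product quenches rhodamine fluorescence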
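Reaction rates are the 30-min fluorescence difference (ex 525, em 598 nm) in wells containing 15 nM Sfp, 5 uM rhodamine-CoA and 12.5 uM BHQ-2-YbbR at pH 7.6 with 10 mM MgCl2.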
G9a inh: inhibitors of human histone lysine methyltransferase G9a; G9a H3K9 monomethylation, AlphaScreen, 2 h; Potency, µM (highest dose often 102 µM), usual class: inhibitors; 350,000 compounds, 8.8% hits; further: nearly all actives have a fitted effect of over 75% in size
Target sequence (Q96KQ7 913-1193 limits assumed): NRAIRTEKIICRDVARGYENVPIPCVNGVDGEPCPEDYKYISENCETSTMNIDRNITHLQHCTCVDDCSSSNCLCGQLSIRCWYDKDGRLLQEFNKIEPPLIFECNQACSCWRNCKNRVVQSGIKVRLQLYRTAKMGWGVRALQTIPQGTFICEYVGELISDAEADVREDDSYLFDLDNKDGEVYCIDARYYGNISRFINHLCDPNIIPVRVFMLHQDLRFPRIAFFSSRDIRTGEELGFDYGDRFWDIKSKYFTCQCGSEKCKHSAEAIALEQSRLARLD
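G9a (20 nM) was preincubated 15 min with compound, then reacted 2 h at room temperature with 500 nM biotin-H3K9 peptide and 20 µM SAM. Monomethyl-H3K9 detected by AlphaScreen using anti-H3K9me1 antibody.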
BAZ2B inh: blocks human BAZ2B; AlphaScreen BAZ2B-H3K14Ac peptide displacement; 360,000 compounds, 4.4% hits; Potency, µM (highest dose often 114 µM), usual class: inhibitors; AID 504333; Q9UIF8; further: nearly all actives have a fitted effect of over 60% in size
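Multi-concentration screen (max 110 uM) measuring displacement of acetylated histone H3 peptide from BAZ2B by AlphaScreen, using 50 nM protein, 50 nM peptide and 10 ug/mL streptavidin donor plus Ni-chelate acceptor beads.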
Of the large screens only hits and unclear results are named; the others gave an inactive call; ! = a repeat was not active. The call rests on the fitted dose curve; in most records, active means well fitted curve in the direction sought with a large enough effect; inconclusive means small, poorly fitted or top-dose-only effect, or another doubt; inactive means no such curve, though single readings can be large; an effect the other way counts as inactive or inconclusive.

CCN(CC)CCCNc1cc(C)nc2cc(-c3cccs3)nn12	G9a inh 45µM
CC(C)N(C)S(=O)(=O)c1ccc(NC(=O)C2=COCCO2)cc1	G9a inh inconclusive (no result: Sfp PPTase inh)
CC1(C)CNC(=O)c2sc(NC(=O)CN3CCOCC3)nc2C1	JMJD2A Tudor 20µM
CCCOc1ccc(C(=O)Nc2cc(-c3nn4c(C)nnc4s3)ccc2C)cc1	JMJD2A Tudor 39.8µM
O=C1C(=O)c2c(C(=O)c3ccccc3)coc2-c2ccccc21	Sfp PPTase inh 56µM, G9a inh 45µM, BAZ2B inh inconclusive
CN(Cc1ccc([N+](=O)[O-])cc1)c1ccccc1	JMJD2A Tudor inconclusive (no result: Sfp PPTase inh, G9a inh, BAZ2B inh)
CCc1cccc(NC(=O)CCSCCC(=O)Nc2cccc(CC)c2)c1	G9a inh 50µM
CCCCC(=O)Nc1nnc(-c2ccco2)o1	JMJD2A Tudor 10µM, BAZ2B inh 79µM
O=c1c2cc(F)ccc2[nH]c(=S)n1CCCN1CCOCC1	G9a inh 50.1µM
COc1ccc(-n2c(=O)c(-c3ccc(F)cc3)nc3cnc(OC)nc32)cc1	none (no result: JMJD2A Tudor, HP1b binding inh, BAZ2B inh)
CN1CCC/C1=C1/C(=O)N(c2ccccc2)N=C1NC(=O)Nc1cccc(Cl)c1	JMJD2A Tudor 20µM
CCOC(=O)c1c(-c2ccc(C)cc2)csc1NC(=O)CCN1CC(C)OC(C)C1 (stereo unspecified)	JMJD2A Tudor 8.91µM, HP1b binding inh 35.5µM, Sfp PPTase inh 15.8µM, G9a inh inconclusive, BAZ2B inh 22.4µM
CN1C(=O)N(C)c2ccc(Br)c3cccc1c23	JMJD2A Tudor 44.7µM
O=C(Nc1sc2c(c1C(=O)O)CCC2)c1ccccc1Cl	JMJD2A Tudor inconclusive
NC1=NC(=Nc2cccc(S(N)(=O)=O)c2)c2ccccc21	none
Cc1ccc(C(c2ccc(C)c(C)c2)C(O)C2OC(=O)C(O)C2O)cc1C (stereo unspecified)	none (no result: Sfp PPTase inh, G9a inh, BAZ2B inh)
COc1ccc(-c2ccc3c(n2)sc2c(=O)[nH]c(=O)[nH]c23)cc1OC	G9a inh 3.5µM (no result: JMJD2A Tudor, HP1b binding inh)
CC(=O)c1ccc(-n2nnnc2SCC(=O)NC2CCCCC2)cc1	Sfp PPTase inh inconclusive, G9a inh 35µM
COc1ccc(NC(=O)c2ccc(C#N)cc2)cc1NS(=O)(=O)c1ccc(F)cc1	G9a inh 8.9µM
C/C(=N\Nc1nc(-c2ccccc2)cs1)c1cccs1	JMJD2A Tudor inconclusive, Sfp PPTase inh 56µM, G9a inh 5µM, BAZ2B inh 40µM
O=C(NNc1ccccc1)Nc1cc(Cl)ccc1Cl	JMJD2A Tudor inconclusive, HP1b binding inh 50.1µM (no result: Sfp PPTase inh, G9a inh, BAZ2B inh)
CCOc1cccc(C2C=C(c3ccc4c(c3)OCO4)NC(c3ccccc3Cl)N2)c1O (stereo unspecified)	none (no result: Sfp PPTase inh, G9a inh, BAZ2B inh)
O=C(Cc1ccccc1)NNc1c2ccccc2nc2ccccc12	BAZ2B inh inconclusive
CCCC(=O)NC(c1ccco1)c1cc([N+](=O)[O-])c2cccnc2c1O (stereo unspecified)	Sfp PPTase inh 14µM, G9a inh 28µM, BAZ2B inh 7.9µM
COc1ccc(C(=S)NCS(=O)(=O)c2ccc(C)cc2)cc1	Sfp PPTase inh inconclusive, G9a inh 8.9µM, BAZ2B inh inconclusive
COc1ccc(NC(=O)CN(C)CC(=O)N2CCCCCC2)cc1	JMJD2A Tudor 14.1µM, G9a inh 56.2µM (no result: Sfp PPTase inh)
O=C(Nc1ccc(-c2nc3ccccc3[nH]2)cc1)c1ccc2c(c1)OCO2	G9a inh 71µM, BAZ2B inh inconclusive
CC(C)c1nn2c(=O)cc(COC(=O)c3ccc(NC(=O)COc4ccccc4)cc3)nc2s1	none (no result: Sfp PPTase inh)
Cc1ccc(Cl)cc1NC(=O)Nc1nnc(N2CCCC(C)C2)s1 (stereo unspecified)	none (no result: Sfp PPTase inh)
CCOC(=O)C1CCCN(S(=O)(=O)c2ccc3c4c2CC(=O)N4CC(C)S3)C1 (stereo unspecified)	G9a inh 45µM
CC(C)N(C)CCOC(=O)c1ccccc1Cl	BAZ2B inh inconclusive
CCOc1ccc(NC(=O)CN(C)C(=O)c2ccc3[nH]c4c(c3c2)CC(C)CC4)cc1OCC (stereo unspecified)	JMJD2A Tudor inconclusive, HP1b binding inh inconclusive, G9a inh 35.5µM, BAZ2B inh inconclusive (no result: Sfp PPTase inh)
CCNc1nc(SCC(=O)Nc2ccccc2)nc(N2CCOCC2)n1	none
Cc1cc(C(=O)Nc2ccon2)ccc1[N+](=O)[O-]	none (no result: Sfp PPTase inh, G9a inh, BAZ2B inh)
CS(=O)(=O)Nc1ccc(-c2n[nH]c(=S)n2-c2ccccc2)cc1	JMJD2A Tudor 5.62µM, G9a inh 0.501µM
O=C(c1cccs1)N(Cc1ccccn1)Cc1ccco1	JMJD2A Tudor inconclusive, Sfp PPTase inh 79µM, G9a inh inconclusive, BAZ2B inh inconclusive
Cc1ccc(OCC(=O)N(Cc2ccc(N(C)C)cc2)C2CCS(=O)(=O)C2)cc1 (stereo unspecified)	JMJD2A Tudor inconclusive, G9a inh 40µM, BAZ2B inh inconclusive
C/C(=N/NS(=O)(=O)c1cccc([N+](=O)[O-])c1)c1ccc2c(c1)OCO2	G9a inh 31.6µM
CCCCOc1cccc(C2C(C(=O)c3cccs3)=C(O)C(=O)N2Cc2cccnc2)c1 (stereo unspecified)	G9a inh inconclusive
O=C(/C(=C/O)N=Nc1ccccc1)c1ccncc1	JMJD2A Tudor inconclusive, BAZ2B inh inconclusive
Cc1ccccc1OCC(=O)OCc1cc(=O)n2nc(C3CCCCC3)sc2n1	none (no result: Sfp PPTase inh)
COc1ccc(C2=NS(=O)(=O)N(C)C(C(=O)N(C)Cc3ccccc3)=C2)cc1OC	JMJD2A Tudor 5.01µM!, G9a inh 14.1µM!
O=C(CCS(=O)(=O)c1ccc(Cl)cc1)Nc1ccccc1Br	none
CC(C)(C)OC(=O)N[C@@H](CC(=O)OCc1ccccc1)C(=O)O	JMJD2A Tudor 50µM
CCN(C(=O)CSc1nnnn1C)c1c(N)n(Cc2ccccc2)c(=O)[nH]c1=O	none
Cc1cc2c(c(C)c1Cl)C(c1ccc3c(c1)OCO3)CC(c1ccccc1)O2 (stereo unspecified)	none (no result: G9a inh, BAZ2B inh)
COc1ccc(CC(=O)NCc2n[nH]c(=S)n2-c2ccccc2OC)cc1	JMJD2A Tudor 14µM, G9a inh 35µM (no result: BAZ2B inh)
Fc1ccccc1Cn1nnc2c(-n3ccnc3)ncnc21	JMJD2A Tudor 56.2µM

High-throughput results (PubChem BioAssay)
